This is a sample that favours compounds with a hit; in the whole collection about 4.1% have one here.
DUSP3 inh = VHR1 phosphatase inhibitors, primary screen, biochemical, absorbance, uHTS; Dual specificity protein phosphatase 3 (Homo sapiens), P51452; recombinant VHR phosphatase, pNPP absorbance; inhibition, % at 13.3 µM; hit rate 0.52% among 290,000; in the data active = inhibition above about 50%
Bead autofluor = compound fluorescence in toxin protease inhibitor counterscreen | AID 624483 | compound autofluorescence counterscreen, microsphere flow cytometry; stronger effect = higher value | hit rate 3.1% among 360,000 | fluorescence intensity (no concentration beside the values); in the data active = fluorescence intensity above about 16000; inconclusive = no clear call, values can overlap the other calls
BoNT F protease = BoNT/F light chain protease inhibitors, primary screen, biochemical, flow cytometry, MLPCN library | Botulinum neurotoxin type F light chain protease (Clostridium botulinum) | hit rate 0.22% among 360,000 | inhibition, % at 10 µM | Multiplex microsphere protease cleavage assay; in the data active = inhibition above about 35%, passing the limit was not always enough; inconclusive = no clear call, values can overlap the other calls
MazEF act = activators of E. coli MazEF toxin-antitoxin RNase, primary screen, biochemical, fluorescence, uHTS. Endoribonuclease toxin MazF (Escherichia coli (strain K12)), P0AE70. FAM/BHQ RNA-DNA oligo cleavage fluorescence, 5 h. activation, % at 20 µM. hit rate 0.32% among 350,000; in the data active = activation above about 50%
BoNT-A LC inh2 = BoNT/A light chain protease inhibitors, primary screen, biochemical, flow cytometry, MLPCN library | Botulinum neurotoxin type A light chain protease (Clostridium botulinum A str. ATCC 3502) | multiplex microsphere protease substrate cleavage | inhibition, % at 10 µM | hit rate 0.17% among 360,000 | AID 588499, 2011
Anthrax LF prot = Bacillus anthracis LF protease inhibitors, primary screen, biochemical, multiplex microsphere, MLPCN library; Lethal factor (Bacillus anthracis), P15917; multiplex microsphere protease cleavage assay; inhibition, % at 10 µM; hit rate 0.12% among 360,000; AID 588501, 2011
Target sequence (P15917 whole entry, looked up): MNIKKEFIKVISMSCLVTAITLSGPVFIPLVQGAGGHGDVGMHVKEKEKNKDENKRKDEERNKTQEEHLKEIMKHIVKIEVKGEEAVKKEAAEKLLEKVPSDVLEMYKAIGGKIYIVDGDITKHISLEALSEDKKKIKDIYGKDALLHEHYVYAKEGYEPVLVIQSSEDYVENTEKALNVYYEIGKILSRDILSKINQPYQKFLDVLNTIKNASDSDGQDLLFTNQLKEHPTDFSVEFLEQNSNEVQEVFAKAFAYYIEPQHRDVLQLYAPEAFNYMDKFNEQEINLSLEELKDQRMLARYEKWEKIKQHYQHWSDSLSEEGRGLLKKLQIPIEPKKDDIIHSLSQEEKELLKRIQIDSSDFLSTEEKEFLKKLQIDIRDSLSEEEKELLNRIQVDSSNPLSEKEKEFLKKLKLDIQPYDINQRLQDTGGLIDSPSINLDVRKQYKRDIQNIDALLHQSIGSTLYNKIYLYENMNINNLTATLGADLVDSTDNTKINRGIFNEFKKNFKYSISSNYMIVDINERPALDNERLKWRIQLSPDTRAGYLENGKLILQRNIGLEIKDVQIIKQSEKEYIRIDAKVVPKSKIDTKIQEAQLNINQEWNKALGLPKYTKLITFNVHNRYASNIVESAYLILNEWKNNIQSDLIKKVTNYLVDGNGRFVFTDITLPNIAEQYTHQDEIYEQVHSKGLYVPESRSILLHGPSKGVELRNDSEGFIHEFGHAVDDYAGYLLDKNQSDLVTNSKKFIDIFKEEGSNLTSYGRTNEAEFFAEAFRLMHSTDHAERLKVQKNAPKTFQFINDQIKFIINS
Each line names hits and unclear results; the compound was inactive in the other large screens. Cut-off read from the data, not from the text of the source, unless noted: active = inhibition above about 30%; inconclusive = no clear call, values can overlap the other calls; inactive = below that.

CCCc1cc2c(=O)c(-c3nc4ccccc4s3)c(COCC(=O)O)oc2cc1O	MazEF act 59.6
COc1ccc(C2C(C(=O)c3ccccc3)N3c4ccccc4C=CC3C2[N+](=O)[O-])cc1 (stereo not drawn)	BoNT F protease inconclusive, MazEF act 62.6, BoNT-A LC inh2 inconclusive, Anthrax LF prot inconclusive
COc1ccc(NC(=O)Cc2nnc(SCC(=O)Nc3ccc(F)cc3)n2C)cc1	none
COc1ccc2[nH]cc(CCNC(=O)CC[C@H]3O[C@@H](n4cc(C)c(=O)[nH]c4=O)C[C@@H]3O)c2c1	none (no result: DUSP3 inh)
CN(C)S(=O)(=O)c1ccc(S(=O)(=O)Nc2ccc3c(c2)oc2ccccc23)cc1	none
Cc1oc(-c2cccc(Cl)c2)nc1CS(=O)(=O)CC(=O)NC1CCCC1	none
O=C1C2CC=CCC2C(=O)N1c1n[nH]c(CCc2ccccc2)n1 (stereo not drawn)	Bead autofluor 18666, BoNT-A LC inh2 inconclusive
CCOC(=O)CSc1nnc(CNC(=O)c2ccc(S(=O)(=O)N3CCCCC3)cc2)n1C	Bead autofluor 20926
CC(=O)Nc1ccc(NC(=O)CCCCCN2C(=O)c3ccccc3C2=O)cc1	Bead autofluor 18712
CCc1ccc(CCC(=O)Nc2ncc(Cc3ccccc3Cl)s2)o1	DUSP3 inh 60
N/C(=N\OC(=O)C12CC3CC(CC(C3)C1)C2)c1ccccc1	Bead autofluor 17662
Cc1ccc(OCCNC(=O)CNC(=O)c2ccccc2Cl)cc1	none (no result: DUSP3 inh)
C=CCn1c(SCC(=O)N2CCCCC2)nc(O)cc1=O	none
CCOC(=O)c1cnc2c(cnn2C)c1Oc1ccc(OC)cc1	none
CN1CCCC1CCNC1C2CC3CC(C2)CC1C3 (stereo not drawn)	Bead autofluor 16148
O=C(COc1ccc(F)cc1Cl)Nc1cccc(S(=O)(=O)N2CCCCCC2)c1	BoNT F protease inconclusive (no result: DUSP3 inh)
COc1cc(NC(=O)CN2CCN(S(=O)(=O)/C=C/c3ccccc3)CC2)cc(OC)c1OC	none (no result: DUSP3 inh)
O=C(Nc1cccc(S(=O)(=O)N2CCCCC2)c1)Nc1ccc(Cl)cc1Cl	none
O=C(CSc1nnc(NC(=O)c2c(F)cccc2F)s1)NCc1ccccc1	none
CC1(C)CC(NC(=O)c2ccc(Cl)cc2)CC(C)(C)N1	BoNT F protease inconclusive
COc1ccc(NC(=O)C(CC(=O)O)Cc2ccccc2)cc1 (stereo not drawn)	Bead autofluor 22396
CCOc1cc(S(=O)(=O)N2CCCC2)ccc1Cl	none
Cc1cc(C(=O)Nc2nc3c(s2)CCCC3)no1	Bead autofluor 23398
COc1cc2cc(CN(CCO)S(=O)(=O)c3ccccc3Cl)c(=O)[nH]c2cc1OC	Bead autofluor 16702, BoNT-A LC inh2 inconclusive
O=C(Nc1ncccc1O)c1ccc(Cl)c(S(=O)(=O)N2CCCCC2)c1	none (no result: DUSP3 inh, Bead autofluor, BoNT F protease, BoNT-A LC inh2, Anthrax LF prot)
CCc1nnc(NC(=O)CSc2nc3cc4c(cc3cc2CC)OCCO4)s1	MazEF act 81.7
Cc1cc(=O)nc2c3ccccc3n(CC(=O)NC(C)c3ccc4c(c3)OCCO4)n12 (stereo not drawn)	none
CCC(=NCc1cccnc1)c1c(O)n(Cc2ccccc2)c(=O)[nH]c1=O	Bead autofluor 19069
N#Cc1ccccc1S(=O)(=O)N1CCN(C(=O)C2COc3ccccc3O2)CC1 (stereo not drawn)	none (no result: DUSP3 inh, Bead autofluor, BoNT F protease, BoNT-A LC inh2, Anthrax LF prot)
O=C1C(=O)c2ccc(-c3ccccc3)cc2-c2ccccc21	Bead autofluor 16446
CC(C)[C@H](NC(=O)c1ccco1)C(=O)Nc1ccc(OC(F)F)cc1	BoNT F protease inconclusive
CCCC(=O)Nc1ccc(C(=O)NNC(=S)NC(=O)c2cccs2)cc1	none
O=c1ccn(C2CCCCC2)c(=O)[nH]1	none (no result: DUSP3 inh, MazEF act)
COc1ccc(N(CC(=O)Nc2cccc(C(=O)O)c2)S(=O)(=O)c2c(C)noc2C)cc1	none
CCCn1c(N)c(Sc2ccccc2)c(=O)n(CCC)c1=O	Bead autofluor 19729
Cc1nc(N2CCN(Cc3ccccc3)CC2)nc2c1C(=O)CC(c1ccco1)C2 (stereo not drawn)	Bead autofluor 17519
O=C(O)CCSc1nc2ccccc2s1	Bead autofluor 22416
O=S(=O)(c1ccc(F)cc1)N(CCO)CC(O)Cn1c2ccccc2c2ccccc21 (stereo not drawn)	Bead autofluor 16893
Cc1cc(C)c2c(c1)/C(=C/C(=O)c1ccc(Br)s1)C(=O)N2	Bead autofluor 21983, BoNT-A LC inh2 inconclusive
COc1cc(/C=N/N2CCCCC2)cc([N+](=O)[O-])c1O	DUSP3 inh 60, BoNT F protease inconclusive
CCOC(=O)c1c(C)c(C(=O)NCCCOC(C)C)c(C)n1C	Bead autofluor 19718
Cc1cc(N2CCCCC2)nc2ccccc12	none
CCOC(=O)CSc1nc2sc3c(c2c(=O)n1-c1ccccc1)CCN(C(C)C)C3	BoNT-A LC inh2 56
Cc1cccn2cc(-c3ccccc3)nc12	none
COc1ccccc1Oc1ccc(S(=O)(=O)NCc2ccccn2)cc1	Bead autofluor 23518
CCCc1cc(=O)[nH]c(SCC(N)=O)n1	BoNT F protease inconclusive
COc1ccc(NS(=O)(=O)c2ccc(C(=O)N3CCC(C)CC3)cc2)cc1	none (no result: DUSP3 inh)
COc1ccc(CCNC(=O)C2CCCN(c3nc4ccccc4s3)C2)cc1OC (stereo not drawn)	none
CC(C)OP(=O)(OC(C)C)C(NC(=O)c1ccc(Br)cc1)c1ccccc1 (stereo not drawn)	Bead autofluor 21425
CCNc1ccc(S(=O)(=O)NCCN(C)C)cc1[N+](=O)[O-]	none
COc1cccc(C(=O)NNC2=CC(=O)CC(C)(C)C2)c1	Bead autofluor 20933
O=C1c2oc3ccccc3c(=O)c2C(c2cccc(Br)c2)N1Cc1ccco1 (stereo not drawn)	Bead autofluor 20275
CC1(C)CC(=O)C=C(NCc2ccc(C(=O)O)cc2)C1	Bead autofluor inconclusive
CCN(C(=O)CSc1nc2ccc([N+](=O)[O-])cc2s1)c1c(N)n(Cc2ccccc2)c(=O)[nH]c1=O	none (no result: DUSP3 inh)
COc1ccc(C(=O)Nc2ccccc2C(=O)NC(C(=O)NCc2ccco2)C(C)C)cc1 (stereo not drawn)	none
CCOC(=O)C1(C(=O)OCC)CCN(S(=O)(=O)c2ccccc2)CC1	none (no result: DUSP3 inh)
COc1ccc(NC(=O)CSC2CCCCC2)cc1	Bead autofluor 21701

From PubChem BioAssay
